Source: PubChem BioAssay (Tox21)
Results filed as inconclusive are left out. Activity calls are given as the source filed them. Unless noted, calls follow the shape of the dose curve; as a rule, active = well fitted curve in the direction sought with a large enough effect in the repeat runs; inconclusive = weak or mixed curves; inactive = no such curve, though single readings can be large; an effect the other way counts as inactive or inconclusive.

Legend:
[1] = qHTS assay to identify small molecule agonists of the estrogen receptor beta (ER-beta) signaling pathway - cell viability counter screen (AID 1259380); also: nearly all actives have a fitted effect of over 30% in size; also: potency is read from the fitted curve at half-maximal effect
How it was run: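 Cytotoxicity is measured in parallel with the reporter screen: after 16 hr compound exposure at 37C and a 2 hr LiveBLAzer step, CellTiter-Glo is added to the same ER-beta-UAS-bla HEK293T wells and luminescence read after 30 min.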

[2] = molecular target: Estrogen receptor (Homo sapiens) (UniProt P03372); experiment: qHTS assay to identify small molecule agonists of the estrogen receptor alpha (ER-alpha) signaling pathway in the presence of an antagonist (AID 1259383; calls by dose curve; also: top concentration of the series differs between compounds; nearly all actives have a fitted effect of over 15% in size)
Sequence of Estrogen receptor (Homo sapiens) (P03372 whole entry, looked up): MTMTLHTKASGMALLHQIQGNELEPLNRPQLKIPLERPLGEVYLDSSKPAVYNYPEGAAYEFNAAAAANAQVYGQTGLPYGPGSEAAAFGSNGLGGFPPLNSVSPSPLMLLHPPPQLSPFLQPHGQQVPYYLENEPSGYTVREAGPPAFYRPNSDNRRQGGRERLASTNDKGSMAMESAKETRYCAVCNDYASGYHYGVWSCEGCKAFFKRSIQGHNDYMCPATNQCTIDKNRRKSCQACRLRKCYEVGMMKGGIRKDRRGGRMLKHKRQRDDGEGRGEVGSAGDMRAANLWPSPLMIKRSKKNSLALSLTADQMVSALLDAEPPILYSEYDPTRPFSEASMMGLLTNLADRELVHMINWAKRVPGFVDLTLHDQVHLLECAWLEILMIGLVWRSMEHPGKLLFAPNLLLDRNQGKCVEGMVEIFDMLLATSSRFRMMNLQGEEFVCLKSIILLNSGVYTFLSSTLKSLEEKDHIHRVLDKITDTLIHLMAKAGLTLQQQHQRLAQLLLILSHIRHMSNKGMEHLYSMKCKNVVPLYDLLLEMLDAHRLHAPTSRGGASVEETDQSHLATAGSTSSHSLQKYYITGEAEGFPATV
How it was run: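 Agonist-mode confirmation in the presence of the ER antagonist ICI-182,780 at 10.0nM final. Breast-derived VM7Luc4E2 reporter cells were exposed to compounds for 22hr, and ERE-driven luciferase was quantified by luminescence.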

[3] = qHTS assay to identify small molecule agonists or antagonists of the thyroid stimulating hormone receptor (TSHR) signaling pathway - wild type cell line counter screen (AID 1259384; calls by dose curve)
How it was run: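 Wild-type Hek293 cells, 800/well, 18 h at 37C, then compound with Ro20-1724 for 30 min RT. cAMP by HTRF (cAMP-d2/anti-cAMP cryptate), 1 h RT, fluorescence read. 15 concentrations, triplicates.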

[4] = molecular target: Thyrotropin receptor (Homo sapiens) (UniProt P16473); experiment: qHTS assay to identify small molecule antagonists of the thyroid stimulating hormone receptor (TSHR) signaling pathway (AID 1259385; calls by dose curve; also: nearly all actives have a fitted effect of over 20% in size; also: potency is read from the fitted curve at half-maximal effect)
Sequence of Thyrotropin receptor (Homo sapiens) (P16473 whole entry, looked up): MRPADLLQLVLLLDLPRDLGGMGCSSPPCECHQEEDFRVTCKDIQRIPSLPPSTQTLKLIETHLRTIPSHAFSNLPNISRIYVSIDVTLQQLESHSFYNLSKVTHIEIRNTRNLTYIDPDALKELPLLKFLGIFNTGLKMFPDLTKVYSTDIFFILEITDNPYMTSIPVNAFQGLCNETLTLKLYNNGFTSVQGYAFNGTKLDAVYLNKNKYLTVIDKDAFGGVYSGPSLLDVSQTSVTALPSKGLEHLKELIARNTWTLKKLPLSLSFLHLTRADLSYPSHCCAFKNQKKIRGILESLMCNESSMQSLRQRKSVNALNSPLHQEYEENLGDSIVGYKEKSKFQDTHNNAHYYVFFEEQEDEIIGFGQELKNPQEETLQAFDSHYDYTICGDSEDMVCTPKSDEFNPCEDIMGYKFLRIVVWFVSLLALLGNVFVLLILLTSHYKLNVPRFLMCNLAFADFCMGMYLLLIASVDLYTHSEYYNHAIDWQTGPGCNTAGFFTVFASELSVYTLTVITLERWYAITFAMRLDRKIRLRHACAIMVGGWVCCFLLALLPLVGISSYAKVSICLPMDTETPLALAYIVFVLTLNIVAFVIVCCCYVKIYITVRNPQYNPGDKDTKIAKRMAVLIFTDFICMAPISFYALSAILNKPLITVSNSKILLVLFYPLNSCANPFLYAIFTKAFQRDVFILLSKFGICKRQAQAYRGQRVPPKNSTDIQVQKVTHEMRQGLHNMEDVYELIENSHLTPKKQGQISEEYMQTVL
How it was run: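 TSHR-HEK293 cells (800/well) plated 18 h, then compounds with Ro20-1724 and TSH at 1.5 ng/mL final, 30 min at room temperature. cAMP quantified by HTRF (cAMP-d2/anti-cAMP-cryptate, 1 h); 15 concentrations in triplicate.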

[5] = qHTS assay to identify small molecule agonists of the estrogen receptor alpha (ER-alpha) signaling pathway in the presence of an antagonist - cell viability counter screen (AID 1259386);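 also: cells exposed to compounds for 22 h at 37 °C before the viability read; nearly all actives have a fitted effect of over 30% in size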; also: potency is read from the fitted curve at half-maximal effect
How it was run: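 Cytotoxicity was measured in parallel with the ERE-luciferase agonist screen, in the same wells. The cells were VM7Luc4E2, which endogenously express ER-alpha, and treatment was with compounds plus 10.0nM ICI-182,780 for 22hr.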

[6] = molecular target: Progesterone receptor (Homo sapiens) (UniProt P06401); experiment: qHTS assay to identify small molecule agonists of the progesterone receptor (PR) signaling pathway (AID 1346784; calls by dose curve; also: nearly all actives have a fitted effect of over 30% in size; also: potency is read from the fitted curve at half-maximal effect)
Sequence of Progesterone receptor (Homo sapiens) (P06401 whole entry, looked up): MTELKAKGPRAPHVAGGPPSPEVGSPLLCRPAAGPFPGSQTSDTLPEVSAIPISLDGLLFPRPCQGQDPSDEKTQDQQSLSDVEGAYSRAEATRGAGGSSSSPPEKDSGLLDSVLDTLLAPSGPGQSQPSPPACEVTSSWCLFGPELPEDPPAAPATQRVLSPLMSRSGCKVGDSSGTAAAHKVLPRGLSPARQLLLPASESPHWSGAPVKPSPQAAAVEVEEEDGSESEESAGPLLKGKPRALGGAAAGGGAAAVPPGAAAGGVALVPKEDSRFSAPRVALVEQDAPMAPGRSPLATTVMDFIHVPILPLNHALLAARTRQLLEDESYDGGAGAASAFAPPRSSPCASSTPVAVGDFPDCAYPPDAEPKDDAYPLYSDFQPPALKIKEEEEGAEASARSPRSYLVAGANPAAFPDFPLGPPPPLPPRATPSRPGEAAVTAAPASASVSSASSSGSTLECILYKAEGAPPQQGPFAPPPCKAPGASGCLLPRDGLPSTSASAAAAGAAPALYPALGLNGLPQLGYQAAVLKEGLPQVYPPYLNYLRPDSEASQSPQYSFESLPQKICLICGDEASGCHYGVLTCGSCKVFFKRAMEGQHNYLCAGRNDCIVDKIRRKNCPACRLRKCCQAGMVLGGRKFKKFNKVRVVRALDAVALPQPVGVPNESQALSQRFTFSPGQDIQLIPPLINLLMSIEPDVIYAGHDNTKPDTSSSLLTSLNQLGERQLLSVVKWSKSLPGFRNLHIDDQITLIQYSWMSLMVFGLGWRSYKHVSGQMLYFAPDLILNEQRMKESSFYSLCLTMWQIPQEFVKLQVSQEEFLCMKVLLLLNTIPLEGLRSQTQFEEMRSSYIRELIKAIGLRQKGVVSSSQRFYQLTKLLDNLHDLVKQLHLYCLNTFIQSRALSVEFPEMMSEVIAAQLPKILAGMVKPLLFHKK
How it was run: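 Cells (PR-UAS-bla HEK 293T, GripTite) were plated in assay medium containing 2% charcoal-stripped FBS and incubated 6 hr. Test compounds in DMSO were added for 16 hr at 37C. FRET substrate was then loaded for 2 hr at room temperature before fluorescence reading.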

[7] = qHTS assay to identify small molecule agonists of the TGF-beta/Smad signaling pathway (AID 1346859; active = well fitted activation curve with a large enough effect in the signal ratio in the repeat runs, not every such curve was filed as active; the % refers to the signal ratio; also: series mostly up to about 77 µM)
How it was run: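 Reporter line: HEK 293T with stably integrated SBE-controlled beta-lactamase. Compound exposure lasts 5 hr at 37 C and 5% CO2; substrate loading follows for 2 hr at room temperature, with emission read at 460 and 530 nm.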

[8] = molecular target: Thyrotropin-releasing hormone receptor (Homo sapiens) (UniProt P34981); experiment: qHTS assay to identify small molecule antagonists of the thyrotropin-releasing hormone receptor (TRHR) signaling pathway (AID 1346877; active = well fitted inhibition curve with a large enough effect in the repeat runs, not every such curve was filed as active; also: series mostly up to about 51 µM)
Sequence of Thyrotropin-releasing hormone receptor (Homo sapiens) (P34981 whole entry, looked up): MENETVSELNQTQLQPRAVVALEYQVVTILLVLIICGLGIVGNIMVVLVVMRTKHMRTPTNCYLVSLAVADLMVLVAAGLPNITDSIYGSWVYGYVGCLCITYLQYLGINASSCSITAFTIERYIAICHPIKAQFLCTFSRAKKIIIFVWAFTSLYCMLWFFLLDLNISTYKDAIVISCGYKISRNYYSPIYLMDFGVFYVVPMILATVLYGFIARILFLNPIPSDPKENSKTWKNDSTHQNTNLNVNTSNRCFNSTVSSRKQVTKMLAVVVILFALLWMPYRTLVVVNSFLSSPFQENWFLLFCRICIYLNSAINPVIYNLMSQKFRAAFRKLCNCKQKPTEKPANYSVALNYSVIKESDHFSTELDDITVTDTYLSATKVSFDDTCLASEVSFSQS
How it was run: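 Antagonism is measured as suppression of the calcium response to 1 nM TRH in TRHR-HEK293 cells that have been dye-loaded for 2 h at 37 °C after overnight plating. Each compound is tested at 15 concentrations in triplicate.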

[9] = molecular target: Thyrotropin-releasing hormone receptor (Homo sapiens) (UniProt P34981); experiment: qHTS assay to identify small molecule agonists of the thyrotropin-releasing hormone receptor (TRHR) signaling pathway (AID 1346891; calls by dose curve;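 also: HEK293 cells expressing TRHR with calcium dye readout; series mostly up to about 58 µM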)
How it was run: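 Cells: TRHR-Hek293, seeded and incubated 18 h. Dye loading: 2 h at 37 °C. Compound added from DMSO stock by pin tool. Read-out: kinetic calcium fluorescence over 3 min.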

[10] = Human pregnane X receptor (PXR) small molecule agonists, qHTS cell viability counter screen (AID 1346977); also: nearly all actives have a fitted effect of over 50% in size; also: potency is read from the fitted curve at half-maximal effect
How it was run: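 Cytotoxicity counter screen run in the same wells as the PXR luciferase assay, using PXR-Luc HepG2 cells in charcoal-stripped serum medium. Viability: CellTiter-Fluor fluorescence after 24hr compound treatment.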

[11] = molecular target: Androgen receptor (Homo sapiens) (UniProt P10275); experiment: qHTS assay to identify small molecule agonists of the androgen receptor (AR) signaling pathway in the presence of an antagonist (AID 1259381; calls by dose curve; also: nearly all actives have a fitted effect of over 15% in size)
Sequence of Androgen receptor (Homo sapiens) (P10275 whole entry, looked up): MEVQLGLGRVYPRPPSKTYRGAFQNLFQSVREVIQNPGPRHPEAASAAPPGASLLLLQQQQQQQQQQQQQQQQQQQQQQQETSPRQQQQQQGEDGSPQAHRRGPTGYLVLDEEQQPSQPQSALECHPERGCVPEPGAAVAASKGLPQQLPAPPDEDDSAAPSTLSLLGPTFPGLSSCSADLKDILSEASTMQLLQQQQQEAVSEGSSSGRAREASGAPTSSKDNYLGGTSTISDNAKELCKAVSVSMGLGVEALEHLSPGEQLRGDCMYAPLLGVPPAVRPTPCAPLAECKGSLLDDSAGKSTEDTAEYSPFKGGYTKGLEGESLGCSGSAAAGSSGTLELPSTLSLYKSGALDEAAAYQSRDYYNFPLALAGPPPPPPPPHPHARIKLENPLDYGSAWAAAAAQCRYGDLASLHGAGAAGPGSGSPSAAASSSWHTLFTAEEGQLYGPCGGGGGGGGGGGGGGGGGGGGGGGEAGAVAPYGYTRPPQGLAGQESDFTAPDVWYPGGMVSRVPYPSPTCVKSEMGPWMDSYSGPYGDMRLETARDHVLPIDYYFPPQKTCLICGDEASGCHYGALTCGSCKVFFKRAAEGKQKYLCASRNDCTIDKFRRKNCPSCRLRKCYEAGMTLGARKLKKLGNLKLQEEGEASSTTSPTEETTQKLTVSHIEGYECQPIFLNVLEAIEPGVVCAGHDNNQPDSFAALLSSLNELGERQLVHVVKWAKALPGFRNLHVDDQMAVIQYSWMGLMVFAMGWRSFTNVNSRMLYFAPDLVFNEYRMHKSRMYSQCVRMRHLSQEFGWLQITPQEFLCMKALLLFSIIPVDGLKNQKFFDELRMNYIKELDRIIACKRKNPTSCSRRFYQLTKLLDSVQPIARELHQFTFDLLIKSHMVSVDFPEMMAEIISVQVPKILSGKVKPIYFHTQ
How it was run: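 Agonist-mode confirmation screen: human MDA-kb2 cells stably expressing luciferase under an MMTV promoter bearing AR and GR response elements, co-treated with 3.0uM nilutamide (final). Luminescence measured after 16hr compound incubation.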

[12] = molecular target: Progesterone receptor (Homo sapiens) (UniProt P06401); experiment: qHTS assay to identify small molecule antagonists of the progesterone receptor (PR) signaling pathway (AID 1346795; active = well fitted inhibition curve with a large enough effect in the signal ratio in the repeat runs, not every such curve was filed as active; the % refers to the signal ratio; also: potency is read from the fitted curve at half-maximal effect)
How it was run: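 Antagonist mode: compounds tested against 1 nM (final) promegestone stimulation in HEK293T cells expressing PR-UAS-bla reporter, 16 hr at 37C, 5% CO2; beta-lactamase activity detected via B/G FRET substrate after 2 hr at room temperature.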

[13] = qHTS assay to identify small molecule antagonists of the TGF-beta/Smad signaling pathway - cell viability counter screen (AID 1346824); also: nearly all actives have a fitted effect of over 50% in size
How it was run: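 SBE-bla HEK 293T cells, incubated overnight, then compound plus 0.25 ng/mL TGF-beta1 (stock added) for 5 hr at 37 C. Viability was read in the same wells by CellTiter-Glo luminescence after 30 min at room temperature.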

[14] = qHTS assay to identify small molecule agonists of the TGF-beta/Smad signaling pathway - cell viability counter screen (AID 1346829); also: top concentration of the series differs between compounds; nearly all actives have a fitted effect of over 45% in size
How it was run: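 HEK 293T SBE-bla line, 5 hr compound exposure at 37 C, multiplexed CellTiter-Glo viability read by luminescence.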

[15] = Caspase-3/7 induction in HepG2 cells by small molecules, qHTS assay (AID 1346978); also: nearly all actives have a fitted effect of over 15% in size; also: potency is read from the fitted curve at half-maximal effect
How it was run: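 Wild-type HepG2 cells, 2,000/well, settled 5 hr at 37 C and 5% CO2, then compound-treated for 17 hr; caspase-3/7 activity read by luminescent Caspase-Glo 3/7 after 30 min at room temperature.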

[16] = qHTS assay to identify small molecule agonists of the androgen receptor (AR) signaling pathway in the presence of an antagonist - cell viability counter screen (AID 1259379);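 also: MDA-kb2 human breast cancer cells carrying an MMTV luciferase reporter; series mostly up to about 92 µM; nearly all actives have a fitted effect of over 25% in size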
How it was run: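 Cytotoxicity is assessed by CellTiter-Fluor in MDA-kb2 cells carrying an MMTV-driven luciferase reporter. Cells receive 3.0uM nilutamide plus compounds at 15 concentrations and incubate 16 hr at 37C without CO2 before fluorescence reading.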

[17] = qHTS assay to identify small molecule antagonists of the progesterone receptor (PR) signaling pathway - cell viability counter screen (AID 1346798); also: nearly all actives have a fitted effect of over 50% in size; also: potency is read from the fitted curve at half-maximal effect
How it was run: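 Counter screen for cytotoxicity: viability of PR-UAS-bla HEK293T cells was measured with CellTiter-Glo luminescence following 16 hr compound exposure in the presence of R5020.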

[18] = qHTS assay to identify small molecule agonists of the progesterone receptor (PR) signaling pathway - cell viability counter screen (AID 1346799; calls by dose curve; also: nearly all actives have a fitted effect of over 45% in size; also: potency is read from the fitted curve at half-maximal effect)
How it was run: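 Cells (PR-UAS-bla HEK293T) are plated at 3,000/well in 2% charcoal-stripped FBS medium, rested 6 hr, dosed and incubated 16 hr at 37C. CellTiter-Glo is then added and luminescence measured after 30 min at room temperature.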

[19] = qHTS assay to identify small molecule antagonists of the estrogen receptor beta (ER-beta) signaling pathway - cell viability counter screen (AID 1259382); also: nearly all actives have a fitted effect of over 55% in size; also: potency is read from the fitted curve at half-maximal effect
How it was run: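 Cytotoxicity counter screen multiplexed with the beta-lactamase antagonist assay: GripTite HEK293T ER-beta-bla cells were treated 16 hr with test chemicals in the presence of 1nM 17-beta-estradiol, and viability was measured by CellTiter-Glo.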

Measured: Potency

C[C@]12Cc3nonc3C[C@@H]1CC[C@@H]1[C@@H]2CC[C@@]2(C)[C@H]1CC[C@]2(C)O
inactive: [2] | [3] | [4] | [5] | [7] | [8] | [9] | [10]
active: [1] 26.6 µM | [6] 1.19 µM

CC(C)(C)C(O)C(Oc1ccc(-c2ccccc2)cc1)n1cncn1 (stereo not given)
active: [12] 61.1 µM | [10] 61.1 µM
not listed: [1] | [6] | [16] | [17] | [18] | [19]
inactive: all other assays above

Clc1ccc(C(c2ccccc2Cl)C(Cl)(Cl)Cl)cc1 (stereo not given)
inactive: [16] | [5] | [6] | [17] | [14] | [7] | [8] | [9] | [10] | [15]
active: [12] 4.51 µM

N#CCCC(Br)(C#N)CBr (stereo not given)
inactive: [2] | [3] | [18] | [13] | [14] | [7] | [9] | [15]
active: [1] 43.3 µM | [4] 54.5 µM

CCCCN(CCCC)C(=S)[S-].CCCCN(CCCC)C(=S)[S-].[Zn+2]
inactive: [2] | [13] | [14] | [15]
active: [1] 13.7 µM | [19] 30.6 µM | [5] 24.3 µM | [12] 12.2 µM | [17] 43.2 µM | [10] 13.7 µM

c1ccc2cc3c(cc2c1)-c1cccc2cccc-3c12
inactive: [1] | [11] | [2] | [17] | [18] | [13] | [14] | [10]
active: [15] 7.59 µM

CC(C)(C)C(O)/C(=C\c1ccc(Cl)cc1Cl)n1cncn1 (stereo not given)
inactive: [2] | [13] | [14] | [7]
active: [1] 74 µM | [10] 74 µM

O=[N+]([O-])c1c2ccccc2cc2ccccc12
active: [17] 27 µM
inactive: [3] | [13] | [14] | [8] | [9] | [15]

Clc1ccc(CCC(Cn2ccnc2)Sc2c(Cl)cccc2Cl)cc1 (stereo not given)
active: [19] 33.5 µM | [18] 21.1 µM
inactive: [3] | [5] | [13] | [14] | [15]

COc1ccc(OC)c(CC(C)N)c1 (stereo not given)
not listed: [1] | [4] | [11] | [15] | [17] | [19]
inactive: all other assays above

CSCCCN=C=S
not listed: [2] | [3] | [4] | [6] | [7] | [11] | [16] | [17]
inactive: all other assays above

CC(=O)[O-].CC(=O)[O-].O.O.[Cd+2]
active: [5] 60.3 µM | [12] 0.603 µM | [17] 19.1 µM | [18] 15.1 µM | [10] 8.51 µM
inactive: [16] | [14] | [15]
